Reference: PubChem BioAssay AID1863 (Southern Research Specialized Biocontainment Screening …, 2009)
The whole screen tested about 300,000 compounds, of which about 480 (0.16%) were called active. These entries were drawn from the full list. Potency and affinity values are given separately. Unmarked numbers belong to inactive results.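 The calls were made as follows: active = inhibition over 29.93%, a cutoff 3 SD above the screen mean, later confirmed by dose response; inconclusive = inhibition over 29.93% but no dose response follow-up; inactive = inhibition at most 29.93% or unconfirmed.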

Test: PhoP-dependent GFP reporter repression – Salmonella Typhimurium, primary screen (AID 1863);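 also: 0% = low Mg2+ inducing control and 100% = high Mg2+ repressing control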
Details: S. Typhimurium PhoP-regulated promoter GFP reporter, 4 h; at 50 µM; hits give high values

Row | SMILES | inhibition [%]
1 | C#CCOCCOCCOCCNc1nc(N2CCN(C(=O)CCCCCCCCCCNC(=O)[C@H]([C@@H](C)CC)n3cc(CCCCCN)nn3)CC2)nc(N2CCN(C(=O)CCCCCCCCCCNC(=O)[C@H]([C@@H](C)CC)n3cc(CCCCN=C(N)N)nn3)CC2)n1 | 11.9
2 | C#CCOCCOCCOCCNc1nc(N2CCN(C(=O)CCCCCCCCCCNC(=O)[C@H]([C@@H](C)CC)n3cc(CCCCN=C(N)N)nn3)CC2)nc(N2CCN(C(=O)CCCCCCCCCCNC(=O)[C@H](CCCCN)n3cc(C)nn3)CC2)n1 | 24.6
3 | C#CCOCCOCCOCCNc1nc(N2CCN(C(=O)CCCCCCCCCCNC(=O)[C@H](CO)n3cc(CCCSC)nn3)CC2)nc(N2CCN(C(=O)CCCCCCCCCCNC(=O)[C@H](CCCN=C(N)N)n3cc(C[C@@H](C)CC)nn3)CC2)n1 | 4.93
4 | C#CCOCCOCCOCCNc1nc(N2CCN(C(=O)CCCCCCCCCCNC(=O)[C@@H](CCSC)n3cc(CCO)nn3)CC2)nc(N2CCN(C(=O)CCCCCCCCCCNC(=O)[C@H]([C@@H](C)CC)n3cc(CCCCN=C(N)N)nn3)CC2)n1 | 4.22
5 | C#CCOCCOCCOCCNc1nc(N2CCN(C(=O)CCCCCCCCCCNC(=O)[C@H]([C@@H](C)CC)n3cc(CCCCN=C(N)N)nn3)CC2)nc(N2CCN(C(=O)CCCCCCCCCCNC(=O)[C@H](CCCCN)n3cc(C[C@@H](C)CC)nn3)CC2)n1 | 21.5
6 | C#CCOCCOCCOCCNc1nc(N2CCOCC2)nc(N2CCN(C(=O)CCCCCCCCCCNC(=O)[C@H]([C@@H](C)CC)n3cc(CCCCN=C(N)N)nn3)CC2)n1 | 11.5
7 | Cc1cc(C)nc(-n2nc(C)cc2NC(=O)CNCc2ccccc2)n1 | 1.3
8 | COC(=O)c1ccc(COc2ccc(/C=N/Nc3nc(C)cc(=O)[nH]3)cc2)cc1 | 2.45
9 | Cc1ccc(N2C(=O)c3cccc4c(Oc5ccccc5[N+](=O)[O-])ccc(c34)C2=O)c(C)c1 | -0.66
10 | CC(=O)c1cccc(S(=O)(=O)N(C)C2CCN(C)CC2)c1 | 6.64
11 | COc1cnc(-c2cccc(C(F)(F)F)c2)[nH]c1=O | -6.31
12 | COc1cnc(-c2ccccc2)[nH]c1=O | 3.46
13 | CCN(CC)CCNC(=O)C(=O)Nc1ccc2c(c1)N(S(=O)(=O)c1cccs1)CCC2 | 0.58
14 | CC1(C)CC(=O)c2sc(NS(=O)(=O)c3ccc(Cl)cc3)nc2C1 | -6.02
15 | CCn1c(CSc2nnc(-c3ccncc3)n2CCOC)nc2cc(C(=O)O)ccc21 | 1.32
16 | CC(C)(C)NCC(O)COc1ccc(Br)cc1 (centres undefined) | -5.49
17 | COc1ccc(NCC(O)COc2ccc(C(C)(C)C)cc2)cc1 (centres undefined) | 18.9
18 | CC(=O)Nc1ccc(Nc2cc(C)c3ccccc3n2)cc1 | -1.27
19 | COc1ccc(Nc2cc(C)c3ccccc3n2)cc1 | -10.8
20 | Cc1ccc(Nc2cc(C)c3ccc(O)cc3n2)cc1C | 59.6
21 | COC(=O)c1cc(Nc2cc(C)c3c(O)cccc3n2)cc(C(=O)OC)c1 | 1.78
22 | O=C(Nc1ccccc1)c1cnc(-c2ccccc2)nc1-c1ccccc1 | -0.26
23 | NC(=O)C1CCN(C(=O)CSc2ccccn2)CC1 | -5.25
24 | CCCCCCNC(=O)c1cc(S(=O)(=O)N2CCc3ccccc32)ccc1F | -0.27
25 | O=C(NNCc1ccc(O)cc1)c1ccccc1Cl | -5.79

Row | SMILES | inhibition [%]
26 | O=C(O)CC(Cc1ccc(Cl)cc1)C(=O)Nc1ccc([N+](=O)[O-])cc1 (centres undefined) | -6.77
27 | O=[N+]([O-])c1ccc(C(O)C(CO)NC(=S)Nc2ccccc2)cc1 (centres undefined) | -9.91
28 | CCOC(=O)C(NC(C)=O)C(O)c1ccc([N+](=O)[O-])cc1 (centres undefined) | 4.56
29 | NC(CO)C(O)c1ccc([N+](=O)[O-])cc1 (centres undefined) | 2.92
30 | O=C(O)CC(Cc1ccccc1)C(=O)Nc1ccc([N+](=O)[O-])cc1 (centres undefined) | -0.18
31 | O=C(Cc1ccccc1)NC(C(=O)O)C(O)c1ccc([N+](=O)[O-])cc1 (centres undefined) | 2.69
32 | COc1ccc(S(=O)(=O)N2CCCCCC2)cc1N(C)S(=O)(=O)c1ccc(C)cc1 | -9.69
33 | CCCC(=O)N(c1ccc(OCC)cc1)C1C=CS(=O)(=O)C1 (centres undefined) | -5.2
34 | C[C@@H]1CN(c2c(F)c(N)c3c(=O)c(C(=O)O)cn(C4CC4)c3c2F)C[C@H](C)N1 | -7.7
35 | COC(=O)C(c1cc(OC)c(O)c(OC)c1)(N1CCNC(C)C1)C(F)(F)F (centres undefined) | 1.17
36 | O=C(O)c1cn(C2CCCCC2)c2ccccc2c1=O | -3.48
37 | CCOC(=O)c1cn(C2CC2)c2c(F)c(F)c(F)cc2c1=O | -6.9
38 | COC(=O)c1ccc(NC(=O)C(OC)c2ccccc2)cc1 (centres undefined) | 5.34
39 | O=C(NNC(=O)c1ccccc1OCc1ccc(F)cc1)c1ccccc1O | 1.71
40 | COc1cccc(Oc2ccc(S(=O)(=O)N3CCCC3)cc2[N+](=O)[O-])c1 | -0.65
41 | COc1ccc([C@@H]2[C@@H]3C(=O)N(C(C)(C)C)C(=O)[C@@H]3[C@]3(Cc4ccccc4)C(=O)N(c4ccccc4)C(=O)N23)cc1 | 6.74
42 | O=C(COc1ccccc1F)NNC(=O)c1ccc2c(=O)n3c(nc2c1)CCC3 | -5.21
43 | CC(CN1CCCCC1)OC(=O)C(C)(c1ccccc1)c1ccccc1 (centres undefined) | -9.7
44 | O=S(=O)(NCC1CCCO1)c1ccc(S(=O)(=O)N(Cc2ccc(F)cc2)Cc2ccco2)cc1 (centres undefined) | 2.4
45 | CCCC(=O)Nc1c2c(nc3ccccc13)N(c1ccccc1)CC2 | -4.18
46 | CCN(CCCCN1C(=O)c2ccccc2C1=O)c1ccc2c(c1)C(=O)N(C)C2=O | -8.03
47 | COc1ccc(-c2cc3ccccc3n2CC(O)Cn2nc(C)cc2C)cc1 (centres undefined) | 1.53
48 | O=C(O)c1cn(-c2ccc(N3CCCC3)c(F)c2)c2c(F)c(F)c(F)cc2c1=O | -6.63
49 | O=C(O)c1cn(-c2ccc(F)cc2)c2cc(Cl)c(F)cc2c1=O | 5.58
